Calls of active or inactive are those of the source. How the source made its calls: active means hit-call score of the fitted dose curve at least 0.9, where 1 is the maximum; inactive means score below 0.9.
assay: ATG_NFI_CIS: Attagene CIS-FACTORIAL HepG2 Assay for human Nuclear Factor I (NFI) (AID 2282989); settings: HepG2 cis-regulatory reporter, NFI response element transcription; actives raise or lower the signal
Protocol: ATG_CIS is a cell-based, multiplexed-readout assay that uses HepG2, a human liver cell line, with measurements taken at 24 hours after chemical dosing in a 24-well plate.ATG_NFI_CIS is one of 52 assay component(s) measured or calculated from the ATG_CIS assay. It is designed to make measurements of mRNA induction, a form of inducible reporter, as detected with fluorescence intensity signals by Reverse transcription polymerase chain reaction (RT-PCR) and Capillary electrophoresis technology.Data from the assay component ATG_NFI_CIS was analyzed into 1 assay endpoint. This assay endpoint, ATG_NFI_CIS, was analyzed with bidirectional fitting relative to DMSO as the negative control and baseline of activity. Using a type of inducible reporter, measures of mRNA for gain or loss-of-signal activity can be used to understand the reporter gene at the transcription factor-level as they relate to the gene NFIA. Furthermore, this assay endpoint can be referred to as a primary readout, because this assay has produced multiple assay endpoints where this one serves a reporter gene function. To generalize the intended target to other relatable targets, this assay endpoint is annotated to the dna binding intended target family, where the subfamily is nuclear factor I.
Human liver HepG2 cells are transiently transfected with multiple reporter transcription units (MRTUs) in 6-well plates using FuGene 6 reagent (Roche; 3 ml FuGene/1 mg DNA). The MRTU constructs are regulated by a cis-regulating element (promoter). […] A major difference between the CIS and TRANS system is that in CIS activities of endogenous TFs are measured, whereas the TRANS assay evaluates changes in activities of exogenous, chimeric NR-Gal4 proteins. […] At the end of 24 hour incubation, total RNA was isolated using TriZol reagent (Invitrogen). The isolated RNA is then reverse-transcribed using oligo(dT) primer and Mo-MLV reverse transcriptase (Invitrogen) with DNAse I (Ambion) treatment for 30 min. The one-tenth of the produced cDNA was amplified by PCR using Taq DNA polymerase (Invitrogen) and two reporter sequence-specific primers. The PCR products were fluorescently labeled by primer extension with 6-arboxyfluorescein (6-FAM) 5'-labeled reporter sequence-specific primer (2 min at 95 C, 20 s at 68 C and 10 min at 72 C) and these products were digested with 5U of HpaI (New England Biolabs) for 2h at 37 C. The fragments were purified using Qiaquick PCR columns (Qiagen), analyzed on an ABI 3130xL genetic analyzer (Applied Biosystems) with peak positions identified by using a set of X-rhodamine (ROX)-labeled MapMarker1000 molecular weight standards (BioVentures). The raw capillary electrophoresis data was processed using Attagraph software (Attagene).

| Compound | outcome | AC50 |
| --- | --- | --- |
| C(=C(c1ccccc1)c1ccccc1)c1ccccc1 | inactive |  |
| CCCCCCCCC(F)(F)C(F)(F)C(F)(F)C(F)(F)C(F)(F)C(F)(F)F |  | 36 µM (active) |
| CC(C)=CCCC(C)CCOC(=O)C(C)C (stereo not given) | inactive |  |
| CC(=O)Nc1ccc(N=Nc2cc(C)ccc2O)cc1 | inactive |  |
| CCCCCCC(C)OC(=O)CCCCC(=O)OC(C)CCCCCC (stereo not given) | inactive |  |
| C=C(C)C(=O)OCC(F)(F)C(F)(F)C(F)(F)C(F)(F)C(F)(F)C(F)(F)C(F)(F)F | inactive |  |
| OCC(F)(F)C(F)(F)C(F)(F)F | inactive |  |
| CC/C=C\CCOC(=O)c1ccccc1 | inactive |  |
| Oc1ccc(Nc2ccccc2)cc1 | inactive |  |
| O=S(=O)(O)c1ccc2ccccc2c1 | inactive |  |
| CN(C)Cc1ccccc1O | inactive |  |
| O=C(O)C(F)(F)C(F)(F)C(F)F | inactive |  |
| C=C(C)C(=O)OCC(F)(F)C(F)(F)C(F)(F)F | inactive |  |
| CCO[Si](CCC(F)(F)C(F)(F)C(F)(F)C(F)(F)C(F)(F)C(F)(F)F)(OCC)OCC | inactive |  |
| Nc1ccc(Oc2cccc(Oc3ccc(N)cc3)c2)cc1 |  | 166 µM (active) |
| FC(F)(F)C(F)(F)C(F)(F)C(F)(F)C(F)(F)C(F)(F)C(F)(F)Br | inactive |  |
| O=S(=O)(OCC(F)F)C(F)(F)F | inactive |  |
| CCN(Cc1cccc(S(=O)(=O)O)c1)c1ccc(C(=C2C=CC(=[N+](CC)Cc3cccc(S(=O)(=O)O)c3)C=C2)c2ccc(O)cc2S(=O)(=O)[O-])cc1 | inactive |  |
| FC(F)(Br)C(F)(F)C(F)(F)C(F)(F)C(F)(F)C(F)(F)Br | inactive |  |
| COC(OC(C)=O)c1ccccc1 (stereo not given) | inactive |  |

| Compound | outcome | AC50 |
| --- | --- | --- |
| CCCCCC=O | inactive |  |
| Cc1ccc(S(=O)(=O)OCC(F)(F)C(F)(F)C(F)(F)C(F)(F)C(F)(F)C(F)F)cc1 | inactive |  |
| CO[Si](OC)(c1ccccc1)c1ccccc1 | inactive |  |
| O=C(OCCOCCOCCOC(=O)c1ccccc1)c1ccccc1 | inactive |  |
| c1ccc(-c2ccccc2-c2ccccc2)cc1 |  | 100 µM (active) |
| O=C(O)C(F)(F)C(F)(F)C(F)(F)C(F)(F)C(F)(F)C(F)(F)C(F)(F)C(F)(F)C(F)(F)C(F)(F)C(F)(F)C(F)(F)F | inactive |  |
| CCc1ccc(C(c2ccc(CC)cc2)C(Cl)Cl)cc1 | inactive |  |
| C=CC(=O)OCC(F)(F)C(F)(F)C(F)(F)C(F)(F)COC(=O)C=C |  | 50 µM (active) |
| C=C(C)C(=O)OCCC(F)(F)C(F)(F)C(F)(F)C(F)(F)C(F)(C(F)(F)F)C(F)(F)F | inactive |  |
| FC(F)(I)C(F)(F)C(F)(F)C(F)(F)I | inactive |  |
| CCCCC(CC)COP(=O)(O)OCC(CC)CCCC (stereo not given) | inactive |  |
| FC(F)(F)C(F)(F)C(F)(F)C(F)(F)C(F)(F)C(F)(F)C(F)(F)C(F)(F)CCS | inactive |  |
| OC[C@@H](O)[C@@H](O)[C@H](O)[C@@H](O)CO | inactive |  |
| [Co] | inactive |  |
| CCc1c(Br)c(Br)c(Br)c(Br)c1Br | inactive |  |
| COC(=O)C1CCC(C(=O)OC)CC1 (stereo not given) | inactive |  |
| CC(C)c1ccccc1N | inactive |  |
| Nc1cc(Cl)c(N)c(Cl)c1 | inactive |  |
| OCC(F)(F)C(F)(F)C(F)(F)C(F)F | inactive |  |
| CCCCNc1ccccc1 | inactive |  |

Reference: PubChem BioAssay (EPA / NIEHS)
